For 51 compounds, Potency results are on record in PubChem BioAssay (NCATS).

The nature of test [1]: NS1 protein of Zika virus - qHTS assay to identify small molecule inhibitors in human HEK 293 cells (AID 1347053). Also: nearly all actives have a fitted effect of over 55% in size. The settings on record: HEK293 ZIKV MR766 infection, NS1 TR-FRET, 24 h; series mostly up to 46.1 µM. Put shortly: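 In this cell-based screen, HEK 293 cultures received compound for one hour before Zika MR766 at MOI = 0.5. NS1 was quantified 24 hours later by TR-FRET, normalized to virus-free wells and infected wells.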

A short description of test [2]: qHTS of pediatric cancer cell lines to identify multiple opportunities for drug repurposing: Primary screen for TC32 cells (AID 1347089). Also: nearly all actives have a fitted effect of over 60% in size. The note with it: TC32 Ewing sarcoma viability, CellTiter-Glo luminescence, 48 h; series mostly up to 45.8 µM. A digest of the protocol:
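Measured quantity: luminescence from CellTiter-Glo, reflecting metabolically active TC32 cells following 48 h of compound. Curves came straight from multi-point titrations, with 8 or 11 points in primary and 11 in confirmatory screening.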

Test [3] can be described thus: qHTS of pediatric cancer cell lines to identify multiple opportunities for drug repurposing: Primary screen for DAOY cells (AID 1347090). Also: nearly all actives have a fitted effect of over 55% in size. The note with it: DAOY medulloblastoma viability, CellTiter-Glo luminescence, 48 h; series mostly up to 46 µM. A digest of the protocol: (§1)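 Cell viability, CellTiter-Glo luminescence; 500-1,000 cells/well, 8- or 11-point titration, 48 h compound exposure at 37 degrees C, 5% CO2. Controls: DMSO neutral, bortezomib 2.3 µM final as positive.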

Test [4] in a line: qHTS of pediatric cancer cell lines to identify multiple opportunities for drug repurposing: Primary screen for SJ-GBM2 cells (AID 1347091). The note with it: SJ-GBM2 viability, CellTiter-Glo luminescence, 48 h; series mostly up to 46 µM. A digest of the protocol: as §1

Values joined by “and” are separate entries in the source; they are usually repeats but may differ in a detail not shown here. Identical values can stand only once. Results filed as inconclusive are left out. Some structures have more than one record in an assay (separate samples or runs), and their calls can disagree. Active and inactive are the calls of the source. Calls follow the shape of the dose curve; as a rule, active = well fitted curve in the direction sought with a large enough effect; inconclusive = small, poorly fitted or top-dose-only effect, or another doubt; inactive = no such curve, though single readings can be large; an effect the other way counts as inactive or inconclusive.
Potency is read from the fitted curve at half-maximal effect.

For the compound `COc1cccc(N(C)C(=S)Oc2ccc3c(c2)CCCC3)n1`, in test [1], the Potency result is “inactive and 18.7 µM (active)”. Also, the Potency result in test [2], in test [3] and in test [4] was “inactive” in each case.

Turning to `CNC(=O)c1cc(Oc2ccc(NC(=O)Nc3ccc(Cl)c(C(F)(F)F)c3)cc2)ccn1`, the Potency result in test [1] and in test [2] was “inactive” in each case. The Potency in test [3] is 11.8 µM (active); in test [4], 8.33 µM (active).

Consider `CCCOc1ccc(C(=O)OCCN(CC)CC)cc1N`, for which the Potency entry in test [1], in test [2], in test [3] and in test [4] was “inactive” throughout.

In the case of `C[C@@H]1CN(c2c(F)c(N)c3c(=O)c(C(=O)O)cn(C4CC4)c3c2F)C[C@H](C)N1`, the Potency entry in test [1], in test [2] and in test [3] was “inactive” in each case.

`CCCN[C@H]1CCc2nc(N)sc2C1`: the Potency entry in test [1], in test [2] and in test [3] was “inactive” in each case.

As to `Cc1c(-c2ccc(O)cc2)n(Cc2ccc(OCCN3CCCCCC3)cc2)c2ccc(O)cc12`, the Potency entry in test [1], in test [2] and in test [4] was “inactive” each time.

For the compound `CCOC(=O)[C@H](CCc1ccccc1)N[C@H]1CS[C@H](c2cccs2)CN(CC(=O)O)C1=O`, the Potency entry in test [2] was “inactive”.

As to `CC[C@H](C)C(=O)O[C@H]1C[C@@H](C)C=C2C=C[C@H](C)[C@H](CC[C@@H]3C[C@@H](O)CC(=O)O3)[C@H]21`, the Potency entry in test [1] and in test [2] was “inactive” throughout. In addition, the Potency in test [3] was 8.41 µM (active) and 9.35 µM (active); in test [4], 9.44 µM (active) and 13.2 µM (active).

On to `CCN[C@H]1C[C@H](C)S(=O)(=O)c2sc(S(N)(=O)=O)cc21`, for which the Potency entry in test [1], in test [2], in test [3] and in test [4] was “inactive” in each case.

In the case of `CC(C)(C)C(=O)OCOP(=O)(COCCn1cnc2c(N)ncnc21)OCOC(=O)C(C)(C)C`, in test [2], the Potency was 2.64 µM (active) and 10.4 µM (active).

Regarding `CC(C)(C)NC(=O)[C@H]1CC[C@H]2[C@@H]3CC[C@H]4NC(=O)C=C[C@]4(C)[C@H]3CC[C@]12C`, the Potency result in test [1] and in test [2] was “inactive” each time. For the same compound, in test [4], the Potency is 14.8 µM (active).

As to `C[C@]12C=CC(=O)C=C1CC[C@@H]1[C@@H]2C(=O)C[C@@]2(C)[C@H]1CC[C@]2(O)C(=O)CO`, the Potency entry in test [1], in test [2], in test [3] and in test [4] was “inactive” each time.

For `O=S(=O)(c1cccc2cnccc12)N1CCCNCC1`, the Potency result in test [1], in test [2], in test [3] and in test [4] was “inactive” throughout.

Turning to `COc1cnc(NS(=O)(=O)c2ccc(N)cc2)nc1`, the Potency entry in test [1], in test [2], in test [3] and in test [4] was “inactive” throughout.

Regarding `Nc1[nH]c(=O)ncc1F`, the Potency result in test [1], in test [2], in test [3] and in test [4] was “inactive” throughout.

As for `CN(Cc1cc(Br)cc(Br)c1N)C1CCCCC1`, the Potency result in test [1], in test [2], in test [3] and in test [4] was “inactive” in each case.

In the case of `CCc1c2c(nc3ccc(OC(=O)N4CCC(N5CCCCC5)CC4)cc13)-c1cc3c(c(=O)n1C2)COC(=O)[C@]3(O)CC`, the Potency in test [1] is 0.332 µM (active); in test [2], 236 nM (active) and 739 nM (active); in test [3], 13.3 µM (active) and 1.48 µM (active); in test [4], 1.19 µM (active) and 590 nM (active).

In the case of `N=C(N)c1ccc(OCCCCCOc2ccc(C(=N)N)cc2)cc1`, the Potency entry in test [1] and in test [4] was “inactive” throughout.

In the case of `CN(CCOc1ccc(CC2SC(=O)NC2=O)cc1)c1ccccn1` (stereo unspecified), the Potency result in test [1], in test [2], in test [3] and in test [4] was “inactive” throughout.

`COc1cc([C@@H]2c3cc4c(cc3[C@H](O)[C@H]3COC(=O)[C@H]23)OCO4)cc(OC)c1OC`: the Potency entry in test [1] is “inactive”. Also, the Potency was 167 nM (active) and 5.2 nM (active) in test [2]; 0.0335 µM (active) in test [3]; 23.7 nM (active) and 1 nM (active) in test [4].

With `CC(C)C1CCC(C(=O)N[C@H](Cc2ccccc2)C(=O)O)CC1` (stereo partly specified), the Potency entry in test [1], in test [2], in test [3] and in test [4] was “inactive” throughout.

`COc1ccc(-c2ccc3cc(C(=O)O)ccc3c2)cc1C12CC3CC(CC(C3)C1)C2`: the Potency entry in test [1] and in test [2] was “inactive” in each case. Also, in test [4], the Potency was 1.87 µM (active).

`COc1ccc2cc3[n+](cc2c1OC)CCc1cc2c(cc1-3)OCO2`: the Potency result in test [1] and in test [4] was “inactive” in each case. Moreover, the Potency in test [3] is 6.68 µM (active) and 18.7 µM (active).

Consider `CC(C(=O)O)c1ccc2c(c1)CC(=O)c1ccccc1S2` (stereo unspecified), for which the Potency result in test [1], in test [2] and in test [4] was “inactive” in each case.

In the case of `C[C@@H](CN1CC(=O)NC(=O)C1)N1CC(=O)NC(=O)C1`, the Potency result in test [1], in test [2], in test [3] and in test [4] was “inactive” in each case.

Consider `CCOC(=O)[C@H](CCc1ccccc1)N[C@H]1CCc2ccccc2N(CC(=O)O)C1=O`, for which the Potency result in test [1] and in test [2] was “inactive” throughout. Further, the Potency in test [4] was 23.5 µM (active).

As to `CC1(C)[C@H](C(=O)O)N2C(=O)C[C@H]2S1(=O)=O`, the Potency result in test [1], in test [2], in test [3] and in test [4] was “inactive” throughout.

Consider `O=P(O)(O)C(O)(Cc1cccnc1)P(=O)(O)O`, for which the Potency entry in test [1], in test [2], in test [3] and in test [4] was “inactive” throughout.

As for `NC(N)=NC(N)=NCCc1ccccc1`, the Potency result in test [1], in test [2] and in test [4] was “inactive” in each case. The Potency in test [3] is 18.7 µM (active).

Consider `NC(=O)N1c2ccccc2CC(=O)c2ccccc21`, for which the Potency entry in test [1], in test [2], in test [3] and in test [4] was “inactive” each time.

Turning to `CC(=O)[C@H]1CC[C@H]2[C@@H]3CC=C4C[C@@H](O)CC[C@]4(C)[C@H]3CC[C@]12C`, the Potency result in test [1], in test [2], in test [3] and in test [4] was “inactive” in each case.

On to `CN1CCCC(n2nc(Cc3ccc(Cl)cc3)c3ccccc3c2=O)CC1` (stereo unspecified), for which the Potency result in test [1] is “inactive”. Moreover, in test [4], the Potency was 1.32 µM (active).

On to `COc1ccccc1OCC(O)COC(N)=O` (stereo unspecified), for which the Potency entry in test [2] and in test [3] was “inactive” throughout.

In the case of `CCOC(=O)c1ccc(OC(=O)CCCCCN=C(N)N)cc1`, the Potency result in test [2] and in test [3] was “inactive” throughout.

For the compound `Cc1oc(=O)oc1CN1CCN(c2cc3c(cc2F)c(=O)c(C(=O)O)c2n3C(C)S2)CC1` (stereo unspecified), the Potency result in test [1], in test [2], in test [3] and in test [4] was “inactive” throughout.

As for `NCCCC(O)(P(=O)(O)O)P(=O)(O)O`, the Potency entry in test [1], in test [2], in test [3] and in test [4] was “inactive” in each case.

As to `COc1cc(NS(=O)(=O)c2ccc(N)cc2)nc(OC)n1`, the Potency entry in test [1], in test [2], in test [3] and in test [4] was “inactive” throughout.

With `CCn1cc(C(=O)O)c(=O)c2cc(F)c(N3CCNCC3)nc21`, the Potency result in test [1], in test [2], in test [3] and in test [4] was “inactive” in each case.

Take `Nc1nc(N)nc(-c2cc(Cl)ccc2Cl)n1`: the Potency result in test [1], in test [2], in test [3] and in test [4] was “inactive” in each case.

`CCCCc1oc2ccc(NS(C)(=O)=O)cc2c1C(=O)c1ccc(OCCCN(CCCC)CCCC)cc1`: the Potency in test [1] and in test [4] was 11.8 µM (active) in each case. Also, the Potency entry in test [2] is “inactive”.

As to `CC(C)OC(=O)C(C(=O)OC(C)C)=C1SC=CS1`, the Potency entry in test [1], in test [2], in test [3] and in test [4] was “inactive” each time.

Turning to `O=C(O)c1cc(=O)[nH]c(=O)[nH]1`, the Potency entry in test [1], in test [2], in test [3] and in test [4] was “inactive” throughout.

Regarding `CC(C)(Sc1cc(C(C)(C)C)c(O)c(C(C)(C)C)c1)Sc1cc(C(C)(C)C)c(O)c(C(C)(C)C)c1`, the Potency result in test [2] and in test [3] was “inactive” in each case.

As for `CO[C@@]12[C@H](COC(N)=O)C3=C(C(=O)C(C)=C(N)C3=O)N1C[C@@H]1N[C@@H]12`, the Potency entry in test [2] was “inactive”. Further, the Potency in test [3] is 9.35 µM (active).

For `CC1=NN(c2ccccc2)C(=O)C1`, the Potency result in test [2], in test [3] and in test [4] was “inactive” throughout.

As for `CS(=O)(=O)c1ccc([C@@H](O)[C@@H](CO)NC(=O)C(Cl)Cl)cc1`, the Potency entry in test [2] and in test [3] was “inactive” in each case.

In the case of `CCC(=O)O[C@]1(C(=O)CCl)[C@@H](C)C[C@H]2[C@@H]3CCC4=CC(=O)C=C[C@]4(C)[C@@]3(F)[C@@H](O)C[C@@]21C`, the Potency result in test [2], in test [3] and in test [4] was “inactive” in each case.

As for `O=C(O)CCn1c2c(c3ccccc31)C[C@H](NS(=O)(=O)c1ccc(F)cc1)CC2`, the Potency entry in test [2], in test [3] and in test [4] was “inactive” each time.

As to `O[C@@H](CNC[C@H](O)[C@H]1CCc2cc(F)ccc2O1)[C@@H]1CCc2cc(F)ccc2O1`, the Potency entry in test [2] and in test [3] was “inactive” in each case.

In the case of `O=C(O)c1ccc(-n2nc(-c3ccccc3O)nc2-c2ccccc2O)cc1`, the Potency in test [4] is 20.9 µM (active).

As for `Cc1cccc(Nc2ccncc2S(=O)(=O)NC(=O)NC(C)C)c1`, the Potency entry in test [2], in test [3] and in test [4] was “inactive” in each case.
